Most compounds without a hit are left out; they make up all but 3.7% or so of the library.
NALP3 yeast inh: NALP3 inflammasome inhibitors in reconstituted yeast, primary screen, luminescence, uHTS | Yeast reconstituted NLRP3/ASC/caspase-1, beta-gal luminescence, 24 h | inhibition, % at 10 µM | 0.39% of 330,000 active;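 active = inhibition of 50% or more; inactive = inhibition below 50%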;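 note: plate controls were induced DMSO wells for no effect and uninduced yeast grown without galactose for full effect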
TIM10 inh: growth inhibitors of isogenic TIM10 control yeast, primary screen, counter-screen for tim10-1 yeast inhibitor project, luminescence, uHTS | S. cerevisiae TIM10 strain growth, BacTiter-Glo luminescence, 24 h | inhibition, % at 10 µM | 1.4% of 330,000 active | AID 463195, 2010;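 active = inhibition of 40% or more at the single tested concentration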;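 note: wild-type TIM10 isogenic control strain grown at permissive 25 °C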
PfHsp90 set2: growth inhibition of PfHsp90-expressing yeast, primary screen, antimalarial PfHsp90 inhibitor project, S. cerevisiae, BacTiter-Glo luminescence, single point, set 2; BacTiter-Glo ATP, 48 h; yeast lacking PDR1 and PDR3 efflux regulators; inhibition, % at 9.4 µM; 0.32% of 310,000 active;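 active = every replicate shows inhibition above about 80%, whatever the replicate mean, limit read from the data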;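 note: 0% = DMSO neutral controls and 100% = 20 µM radicicol positive controls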
tim23-1 inh: growth inhibitors of tim23-1 mutant yeast, primary screen, luminescence, uHTS | S. cerevisiae tim23-1 growth, BacTiter-Glo luminescence, 24 h | inhibition, % at 20 µM | 1.3% of 330,000 active | AID 463212, 2010;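 active = growth inhibition of the mutant yeast at or above 50%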;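 note: temperature-sensitive mutant grown at 25 °C; plate controls were DMSO-treated mutant yeast for no effect and medium wells lacking yeast for full effect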
tim10-1 inh: growth inhibitors of tim10-1 mutant yeast, primary screen, luminescence, uHTS | AID 463190, 2010 | S. cerevisiae tim10-1 ts strain growth, BacTiter-Glo, 24 h | inhibition, % at 20 µM | 2.2% of 330,000 active;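 active = inhibition of at least 40%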;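 note: mutant grown at 25 °C; 0% = DMSO wells with yeast and 100% = wells holding no yeast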
tim23-1 conf: tim23-1 mutant yeast growth inhibitors, confirmation, luminescence, single concentration | shares compounds with tim23-1 inh | AID 463218, 2010 | S. cerevisiae tim23-1 growth, BacTiter-Glo luminescence, 24 h | 83% of 4,400 active | inhibition, % at 20 µM;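 active = inhibition above about 39% in either of two replicate wells at 20 µM, limit read from the data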;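 note: temperature-sensitive tim23-1 mutant grown at 25 °C; 0% = DMSO wells with yeast and 100% = medium wells without yeast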
* = called active by the depositor; . = no result given.

SMILES | NALP3 yeast inh | TIM10 inh | PfHsp90 set2 | tim23-1 inh | tim10-1 inh | tim23-1 conf
CC(=O)Nc1cccc(Oc2nc(C(F)(F)F)nc3ccccc23)c1 | 22 | 29 | -2 | 33 | 18 | .
O=c1cc(-c2cccc(Br)c2)nc(-c2ccccc2F)o1 | 10 | 21 | -7 | 63* | 30 | 57*
O=C(NN(C(=O)c1ccccc1)c1cccs1)c1ccccc1 | . | . | -3 | . | . | .
CCCCn1c(/C=N/Nc2nc3ccccc3[nH]2)nc2ccccc21 | 46 | -10 | -19 | 55* | 38 | 56*
CN(C)CCCN(C(=O)c1ccc(S(=O)(=O)N(C)Cc2ccccc2)cc1)c1nc2cc3c(cc2s1)OCO3 | 21 | 19 | -30 | 18 | 37 | .
COc1ccc(N2CCOCC2)c(NC(=O)c2ccc(Br)o2)c1 | 34 | -6 | 20 | 52* | 30 | 39*
CCc1nc(SCc2ccccn2)c2c(=O)n(C)c(=O)n(C)c2n1 | 15 | -9 | -43 | 55* | 22 | 50*
CCOP(=O)(OCC)C(Nc1ccccc1)c1ccccc1C(F)(F)F (stereo not drawn) | -18 | 30 | -12 | 37 | 16 | .
O=C(/C(=C/O)N=Nc1ccccc1)c1ccncc1 | 1 | -10 | . | 56* | 23 | 28
Cn1c(=O)c2c(SCc3cccnc3)nc(C3CC3)nc2n(C)c1=O | 11 | 13 | 0 | 50* | 21 | 42*
Cc1nc2ccc(S(=O)(=O)Nc3cc(-c4nc5cccnc5s4)ccc3C)cc2s1 | 9 | 4 | 67 | 60* | 37 | 55*
O=C(COc1ccc(Br)cc1)NCCCNC(=O)c1cnccn1 | 19 | -2 | 9 | 17 | 10 | .
COc1ccc(OC)c(-c2cc(C3CCN(c4cc(Cl)nc(N)n4)CC3)[nH]n2)c1 | 7 | 30 | -28 | 26 | 25 | .
CC(=O)Nc1ccc(S(=O)(=O)Oc2ccccc2N2CCCCC2)cc1 | 26 | 22 | -30 | 38 | 34 | .
CN(C(=O)COC(=O)C12CC3CC(CC(Cl)(C3)C1)C2)c1ccccc1 | -6 | 26 | . | 56* | 23 | 44*
Cc1sc(NC(=O)/C=C/c2ccco2)c(C(=O)O)c1C | -2 | -1 | 25 | 24 | -2 | .
Cc1ccc(C(=O)NC(=S)Nc2ccc(CN3CCOCC3)cc2)cc1 | 8 | -18 | 12 | 52* | 15 | 13
O=C(Nc1ncc(Cc2cccc(Cl)c2)s1)C1CCCO1 (stereo not drawn) | 22 | 28 | -10 | 50* | 28 | 43*
CC1CCCCC1NC(=O)CCn1ccc2cc(S(=O)(=O)N3CCCC3)ccc21 (stereo not drawn) | -4 | 5 | -24 | 9 | 3 | .
Cc1cc(N=Cc2cc(Br)ccc2O)no1 | 3 | 8 | . | 67* | 36 | 34
CC12CC3(C)CC(C)(C1)CC(C(=O)NC1=NCCS1)(C2)C3 | 24 | 33 | 9 | 52* | 40 | 40*
Cn1c2ccccc2c(=O)c2c(=O)n(C3CCCCCC3)c(C3CCCCC3)nc21 | . | . | 6 | . | . | .
O=C(Nc1ccc(Br)c(Cl)c1)C1CC1 | 21 | 32 | . | 63* | 2 | 56*
COC(=O)C1=C(C)NC(=S)NC1c1ccc(-c2ccccc2C(=O)OC)o1 (stereo not drawn) | 11 | 6 | 12 | 16 | 23 | .
COc1ccc(C(C[N+](=O)[O-])c2c(-c3ccccc3)cc3ccccn23)cc1 (stereo not drawn) | 1 | 38 | . | 63* | 40 | 78*
Cc1ccc(C(=O)NCC2(c3ccccc3)CCCC2)cc1 | 29 | 16 | 8 | 18 | 14 | .
CCOC(=O)Nc1nc(-c2ccccc2)c(C(=O)c2ccc(Cl)cc2)s1 | 23 | 34 | -18 | 53* | 34 | 59*
O=S(=O)(Nc1cccc(-n2cnnn2)c1)c1cc(Br)ccc1Br | -11 | 17 | 6 | 11 | 22 | .
N/C(=N\OC(=O)Cc1ccccc1)c1ccc(Br)cc1 | 12 | 25 | -40 | 21 | 37 | .
O=C(/C=C/c1cccc([N+](=O)[O-])c1)N1CCOCC1 | 6 | -3 | 2 | 9 | 6 | .
